According to PubChem BioAssay (Tox21):
Results filed as inconclusive are left out. A call without a number means that no potency is given here. Activity calls are given as the source filed them. The call rests on the fitted dose curve; in most records, active means well fitted activation curve with a large enough effect in the repeat runs; inconclusive means weak or mixed curves; inactive means flat fitted curve, though single readings scatter.

Assay: A CellTox Green Cytotoxicity Assay to monitor cytotoxicity in HEK293 cells - 16 hour (AID 1224888); further: nearly all actives have a fitted effect of over 35% in size
Settings: CellTox Green fluorescence; series mostly up to 76.8 µM
From the text: National Center for Advancing Translational Sciences [NCATS]
NIH Chemical Genomics Center [NCGC]
U.S. Environmental Protection Agency [EPA]
National Institutes of Environmental Health Sciences [NIEHS]
National Toxicology Program [NTP]
Cell-based models are critical for drug discovery. Determining the natural cytotoxic effects resulting from test compounds is an essential research activity. A CellTox Green Cytotoxicity Assay to monitor cytotoxicity in real time of continues cell culture during 40 hours of the compound treatment was used to screen Tox21 10K library compounds in Hek293 cells. CellTox Green Cytotoxicity Assay is a nonlytic, homogeneous, biofluorescent method to measure cytotoxicity in cell culture after experimental manipulation. The assay system uses a proprietary asymmetric cyanine dye that is excluded from viable cells but preferentially stains the dead cell's DNA. […] Viable cells produce no appreciable increases in fluorescence. Therefore, the fluorescence signal produced by the binding interaction with dead cell DNA is proportional to cytotoxicity.
The mixture of Hek293 cell suspension and reagents were dispensed at 600cells/6 ul/well in 1536-well tissue culture treated black solid bottom plates using a Multidrop dispenser. After the assay plates were incubated at a 37 C/5% CO2 incubator for 5 hours, 23 nL of compounds dissolved in DMSO, positive and negative controls was transferred to the assay plate by a pintool work station. The plates were incubated at 37 C for 40 hours. The fluorescence intensity were measured at 0h, 8h, 16h, 24h, 32h and 40h time points using ViewLux plate reader during compound treatment.
For CO[C@@H]1[C@H](OC(=O)NC(=O)CCl)CC[C@]2(CO2)[C@H]1[C@@]1(C)O[C@@H]1CC=C(C)C, the activity change was -10.6% [at 15.8 µM, stronger effect = higher value] (inactive). In the case of C=CC(=O)OCC(C)O (stereo not given), the Potency is reported as “inactive”. With C=CCOC(C)=O the Potency was “inactive”. For O=C(OC1CCCCC1)c1ccccc1C(=O)OC1CCCCC1, the Potency was “inactive”. In the case of N#CCc1ccccc1, the Potency is reported as “inactive”. In the case of CCOP(=O)(OCC)Oc1ccc([N+](=O)[O-])cc1, the Potency is reported as “inactive”. For ClCC(Br)CBr (stereo not given), the Potency was “inactive”. With COP(=S)(Oc1cc(Cl)c(Br)cc1Cl)c1ccccc1 (stereo not given) the Potency was “inactive”. In the case of CCCCN(N=O)C(=N)N[N+](=O)[O-], the Potency is reported as “inactive”. For O=C(CCl)c1ccc(Cl)cc1Cl, the Potency was “inactive”. In the case of CCn1cc[n+](C)c1, the Potency is reported as “inactive”. For C[N+](C)(C)CCCl, the Potency was “inactive”. In the case of CCCN(CCC)c1c([N+](=O)[O-])cc(S(C)(=O)=O)cc1[N+](=O)[O-], the Potency is reported as “inactive”. With CC(C)=CCOc1c2occc2cc2ccc(=O)oc12 the Potency was “inactive”. In the case of [O-][Cl+]O, the Potency is reported as “inactive”. In the case of CCCCCCCCCC(=O)O[C@H]1CC[C@H]2[C@@H]3CCC4=CC(=O)CC[C@@H]4[C@H]3CC[C@]12C, the Potency is reported as “inactive”. With CC(C)(CCl)C(=O)Cl the Potency was “inactive”. For N#Cc1cc(I)c(O)c(I)c1, the Potency was “inactive”. With O=C(NC(=O)c1c(F)cccc1F)Nc1cc(Cl)c(Oc2ncc(C(F)(F)F)cc2Cl)c(Cl)c1 the Potency was “inactive”. For BrCCCCBr, the Potency was “inactive”. In the case of CC(C)(C)c1cc([N+](=O)[O-])cc([N+](=O)[O-])c1O, the Potency is reported as “inactive”. For CCOC(=O)[C@]1(c2ccccc2)Oc2ccccc2[C@@H]1N, the Potency was “inactive”. In the case of OC(c1ccc(Cl)cc1)(c1ccc(Cl)cc1)c1cccnc1, the Potency is reported as “inactive”. In the case of CCCCOC(=O)c1ccccc1C(=O)OCc1ccccc1, the Potency is reported as “inactive”. With Cn1sc(Cl)cc1=O the Potency was “inactive”. With CN(N=O)c1ccc([N+](=O)[O-])cc1 the Potency was “inactive”. For CCOP(=S)(OCC)Oc1cc(Cl)c(Br)cc1Cl, the Potency was “inactive”. With COc1cc(Cl)c(OC)cc1Cl the Potency was “inactive”. For CC(Cl)C(C)Cl (stereo not given), the Potency was “inactive”. In the case of Cl/C=C\C[N+]12CN3CN(CN(C3)C1)C2, the Potency is reported as “inactive”. For O=C(O)C(F)(F)C(F)(F)C(F)(F)C(F)(F)C(F)(F)C(F)(F)C(F)(F)C(F)(F)C(F)(F)F, the Potency was “inactive”. With O=C(O)c1ccccc1C(=O)Nc1cccc2ccccc12 the Potency was “inactive”. In the case of C=C(C#N)CCC#N, the Potency is reported as “inactive”. For CCC(C)(NC(=O)c1cc(Cl)c(C)c(Cl)c1)C(=O)CCl (stereo not given), the Potency was “inactive”. With c1ccc(C2CC2)c(OCC2=NCCN2)c1 the Potency was “inactive”. For S=C=NCc1ccccc1, the Potency was “inactive”. In the case of CC1C(=O)C[C@]2(C(C)C)C[C@H]12 (stereo not given in full), the Potency is reported as “inactive”. For CCCCC(CC)COP(=O)(Oc1ccccc1)Oc1ccccc1 (stereo not given), the Potency was “inactive”. For O=NN1CCCCCC1, the Potency was “inactive”. For CC(O)(CS(=O)(=O)c1ccc(F)cc1)C(=O)Nc1ccc(C#N)c(C(F)(F)F)c1 (stereo not given), the Potency was “inactive”.
